# Measured values: PubChem BioAssay (NCI)
# Compounds without any hit were thinned out: in the full panel of roughly 83,000, 20% have a hit.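 96-well plates, one dose, 48 hours. Percent growth reported; active if below 10.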 Values without a mark were called inactive. Calls of active or inactive are those of the source.
# Key:
# Assay in all cases: NCI-60 one-dose screen, 48 h (100 = growth as untreated, 0 = no growth, -100 = all killed)
# Settings in all cases: 10 µM
# SK-MEL-2 melanoma = test system: SK-MEL-2 melanoma
# SN12C renal = test system: SN12C renal
# UO-31 renal = test system: UO-31 renal
# TK-10 renal = test system: TK-10 renal
# ACHN renal = test system: ACHN renal
# CAKI-1 renal = test system: CAKI-1 renal
# A498 renal = test system: A498 renal
# CCRF-CEM leukemia = test system: CCRF-CEM leukemia
# MOLT-4 leukemia = test system: MOLT-4 leukemia
# SR leukemia = test system: SR leukemia
# RPMI-8226 leukemia = test system: RPMI-8226 leukemia
# OVCAR-8 ovarian = test system: OVCAR-8 ovarian
# OVCAR-5 ovarian = test system: OVCAR-5 ovarian
# OVCAR-4 ovarian = test system: OVCAR-4 ovarian
# IGROV1 ovarian = test system: IGROV1 ovarian
# OVCAR-3 ovarian = test system: OVCAR-3 ovarian
# HS 578T breast = test system: HS 578T breast
# NCI/ADR-RES ovarian = test system: NCI/ADR-RES ovarian
# SK-OV-3 ovarian = test system: SK-OV-3 ovarian
Structure (SMILES),growth (SK-MEL-2 melanoma),growth (SN12C renal),growth (UO-31 renal),growth (TK-10 renal),growth (ACHN renal),growth (CAKI-1 renal),growth (A498 renal),growth (CCRF-CEM leukemia),growth (MOLT-4 leukemia),growth (SR leukemia) [%],growth (RPMI-8226 leukemia),growth (OVCAR-8 ovarian),growth (OVCAR-5 ovarian),growth (OVCAR-4 ovarian),growth (IGROV1 ovarian),growth (OVCAR-3 ovarian),growth (HS 578T breast),growth (NCI/ADR-RES ovarian),growth (SK-OV-3 ovarian) [%]
CCOC(=O)/C(C#N)=C(/C)C1CC1,111%,107%,88.3%,116%,105%,104%,94.1%,103%,114%,102,98.4%,107%,105%,104%,121%,101%,107%,111%,
COc1cccc2c1C(=O)c1c(O)c3c(c(O)c1C2=O)C[C@@](O)(C(=O)COC(=O)c1cccnc1)C[C@@H]3OC1CC(N)C(O)C(C)O1 (some centres not stated),-71.1% (active),6.29% (active),-40.4% (active),-9.29% (active),-7.12% (active),-40.7% (active),-56.6% (active),0.652% (active),-24.8% (active),,-29% (active),-15.8% (active),6.95% (active),0.907% (active),-12.4% (active),-9.51% (active),-12.8% (active),57%,22.5
Fc1cc(-c2ncc(-c3cc(F)c(F)c(F)c3)c(NC3CCCCCC3)n2)cc(F)c1F,111%,87.9%,88.8%,152%,106%,87.6%,96.8%,96.2%,102%,95.9,96.3%,102%,110%,89.1%,110%,110%,102%,106%,
O=C(CCCC(=O)N/N=C/c1cc(Cl)ccc1O)N/N=C\c1cc(Cl)ccc1O,51.7%,35.3%,5.41% (active),32.3%,23.1%,-1.73% (active),63.5%,-0.225% (active),-12.9% (active),,27.3%,20.3%,67.4%,22.1%,31.2%,35.5%,68.4%,14.1%,13.9
Nc1c(C(=O)Nc2ccccc2F)sc2nc3c(cc12)C(=O)CCC3,42.6%,49.8%,76%,59.7%,65.4%,4.36% (active),-1.01% (active),26.8%,73.6%,36.7,52%,58.6%,71.1%,,,16.8%,37.2%,-4.39% (active),13.6
CC(C)=C1CCC(C)C/C1=N\N=C(N)N (configuration not stated),102%,103%,81.3%,98.3%,105%,93.3%,88.6%,86.9%,98.8%,105,96.7%,104%,110%,107%,98.6%,,105%,101%,106
